Reference: PubChem BioAssay (Tox21)
Records with an inconclusive call do not appear. Active and inactive are the calls of the source. Calls come from the whole dose curve; as a rule, active = well fitted curve in the direction sought with a large enough effect in the repeat runs; inconclusive = weak or mixed curves; inactive = no such curve, though single readings can be large; an effect the other way counts as inactive or inconclusive.

Experiments:
[1] = qHTS RealTime-Glo MT Cell Viability Assay in HEK293 cells - 40 hour (AID 1224874); details: RealTime-Glo luminescence; max response: hits give low values; note: nearly all actives have a fitted effect of over 50% in size; note: potency is the fitted concentration of half-maximal effect
Method in brief: (§1)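 Measured as luminescence from the same continuously cultured HEK293 wells at successive time points (0, 8, 16, 24, 32, 40 h) after compound addition. Reagent present from seeding; dosing at 5 h; incubation 37 C.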

[2] = A CellTox Green Cytotoxicity Assay to monitor cytotoxicity in HEK293 cells - 24 hour (AID 1224875); note: nearly all actives have a fitted effect of over 45% in size; note: potency is the fitted concentration of half-maximal effect
Method in brief: (§2)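 Homogeneous no-lysis format: HEK293 cell suspension mixed with CellTox Green reagent, seeded, incubated 5 h at 37 C/5% CO2, then dosed by pintool with compound in DMSO.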

[3] = A CellTox Green Cytotoxicity Assay to monitor cytotoxicity in HepG2 cells - 16 hour (AID 1224876); note: nearly all actives have a fitted effect of over 45% in size; note: potency is the fitted concentration of half-maximal effect
Method in brief: (§3)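 Fluorescent DNA-binding dye, 600 HepG2 cells/well, 5 h preincubation then compound in DMSO; same plates read at 0–40 h, 37 C.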

[4] = A CellTox Green Cytotoxicity Assay to monitor cytotoxicity in HepG2 cells - 40 hour (AID 1224879); note: nearly all actives have a fitted effect of over 40% in size; note: potency is the fitted concentration of half-maximal effect
Method in brief: as §3

[5] = qHTS RealTime-Glo MT Cell Viability Assay in HEK293 cells - 0 hour (AID 1224880); note: nearly all actives have a fitted effect of over 45% in size; note: potency is the fitted concentration of half-maximal effect
Method in brief: as §1

[6] = A CellTox Green Cytotoxicity Assay to monitor cytotoxicity in HepG2 cells - 0 hour (AID 1224882); note: nearly all actives have a fitted effect of over 35% in size
Method in brief: as §3

[7] = A CellTox Green Cytotoxicity Assay to monitor cytotoxicity in HEK293 cells - 8 hour (AID 1224884); note: nearly all actives have a fitted effect of over 35% in size; note: potency is the fitted concentration of half-maximal effect
Method in brief: as §2

[8] = qHTS RealTime-Glo MT Cell Viability Assay in HepG2 cells - 16 hour (AID 1224885); note: nearly all actives have a fitted effect of over 50% in size; note: potency is the fitted concentration of half-maximal effect
Method in brief: (§4)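 Real-time, nonlytic viability: 600 HepG2 cells/well mixed with NanoLuc enzyme plus prosubstrate; 5 h settle, compound (DMSO) added by pintool; luminescence monitored over 40 h at 37 C.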

[9] = qHTS RealTime-Glo MT Cell Viability Assay in HEK293 cells - 24 hour (AID 1224886); note: nearly all actives have a fitted effect of over 50% in size; note: potency is the fitted concentration of half-maximal effect
Method in brief: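 Cells + reagent dispensed (600 cells/well, HEK293) → 5 h at 37 C/5% CO2 → 23 nL compound in DMSO pinned → 40 h at 37 C → luminescence read at 0, 8, 16, 24, 32, 40 h.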

[10] = qHTS RealTime-Glo MT Cell Viability Assay in HEK293 cells - 8 hour (AID 1224887); note: nearly all actives have a fitted effect of over 50% in size; note: potency is the fitted concentration of half-maximal effect
Method in brief: as §1

[11] = A CellTox Green Cytotoxicity Assay to monitor cytotoxicity in HEK293 cells - 16 hour (AID 1224888); note: nearly all actives have a fitted effect of over 35% in size; note: potency is the fitted concentration of half-maximal effect
Method in brief: as §2

[12] = qHTS RealTime-Glo MT Cell Viability Assay in HepG2 cells - 0 hour (AID 1224889); note: nearly all actives have a fitted effect of over 50% in size; note: potency is the fitted concentration of half-maximal effect
Method in brief: as §4

[13] = A CellTox Green Cytotoxicity Assay to monitor cytotoxicity in HepG2 cells - 8 hour (AID 1224890); note: nearly all actives have a fitted effect of over 45% in size; note: potency is the fitted concentration of half-maximal effect
Method in brief: as §3

[14] = qHTS assay to identify small molecule antagonists of the estrogen receptor alpha (ER-alpha) signaling pathway using the BG1 cell line in the presence of 0.1 nM 17-beta-estradiol - cell viability counter screen (AID 1259241); note: nearly all actives have a fitted effect of over 40% in size; note: potency is the fitted concentration of half-maximal effect
Method in brief: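 Live-cell protease activity (CellTiter-Fluor fluorescence, 30 min) was read in the same wells after VM7Luc4E2 cells had been exposed to compounds with 0.1 nM 17beta-estradiol for 22 hr at 37C.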

[15] = qHTS RealTime-Glo MT Cell Viability Assay in HepG2 cells - 8 hour (AID 1224873); note: nearly all actives have a fitted effect of over 55% in size
Method in brief: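 HepG2 cells mixed with RealTime-Glo MT reagents (NanoLuc plus cell-permeant prosubstrate) were seeded at 600 cells/well, incubated 5 h at 37 C/5% CO2, then pinned with compounds in DMSO; nonlytic luminescence tracked viability during 40 h treatment.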

[16] = qHTS RealTime-Glo MT Cell Viability Assay in HepG2 cells - 32 hour (AID 1224877); note: nearly all actives have a fitted effect of over 55% in size; note: potency is the fitted concentration of half-maximal effect
Method in brief: as §4

[17] = A CellTox Green Cytotoxicity Assay to monitor cytotoxicity in HepG2 cells - 24 hour (AID 1224878); note: nearly all actives have a fitted effect of over 45% in size; note: potency is the fitted concentration of half-maximal effect
Method in brief: as §3

[18] = A CellTox Green Cytotoxicity Assay to monitor cytotoxicity in HEK293 cells - 32 hour (AID 1224881); note: nearly all actives have a fitted effect of over 40% in size; note: potency is the fitted concentration of half-maximal effect
Method in brief: as §2

[19] = A CellTox Green Cytotoxicity Assay to monitor cytotoxicity in HepG2 cells - 32 hour (AID 1224883); note: nearly all actives have a fitted effect of over 50% in size; note: potency is the fitted concentration of half-maximal effect
Method in brief: as §3
% is set by controls: 0 for no effect and ±100 for the full control effect.

CCN(CC)c1ccc(N)cc1
inactive: Potency [2] | Potency [3] | Potency [5] | Potency [6] | Potency [7] | Potency [11] | Potency [12] | Potency [13]
active: Potency [1] 17.8 µM | Potency [4] 50.3 µM | Potency [8] 50.3 µM | Potency [9] 22.5 µM | Potency [10] 20 µM | Potency [14] 17.7 µM

CCCCNc1c(C(=O)OCC)c(C)nc2c1cnn2CC
active: Potency [9] 12 µM | Potency [10] 13.4 µM
inactive: Potency [15] | Potency [2] | Potency [3] | Potency [16] | Potency [17] | Potency [5] | Potency [18] | Potency [6] | Potency [19] | Potency [7] | Potency [8] | Potency [11] | Potency [12] | Potency [13] | Potency [14]

C=C1C(C)(C)[C@@]2(Cl)C(Cl)[C@]1(Cl)C(Cl)(Cl)C2(Cl)Cl (some centres undefined)
inactive: Potency [3] | Potency [5] | Potency [6] | Potency [12] | Potency [13] | Potency [14]
active: Potency [17] 48.1 µM | Potency [4] 53.9 µM | Potency [19] 53.9 µM | Potency [10] 53.9 µM

O=C(NO)c1ccccc1
inactive: Potency [15] | Potency [16] | Potency [5] | Potency [6] | Potency [8] | Potency [10] | Potency [12] | Potency [14]

Oc1ccc(-c2ccc(O)cc2)cc1
inactive: Potency [15] | Potency [3] | Potency [16] | Potency [17] | Potency [4] | Potency [5] | Potency [18] | Potency [19] | Potency [7] | Potency [8] | Potency [10] | Potency [11] | Potency [12] | Potency [13] | Potency [14]

CC(C)c1ccc(O)c(C(C)C)c1
active: Potency [2] 21.9 µM | Potency [3] 43.6 µM | Potency [17] 27.5 µM | Potency [4] 27.5 µM | Potency [18] 21.9 µM | Potency [11] 19.5 µM | Potency [13] 43.6 µM
inactive: max response [1] -12.3% | Potency [16] | Potency [5] | Potency [6] | Potency [8] | Potency [9] | Potency [12] | Potency [14]

Cc1nc(Nc2ncc(C(=O)Nc3c(C)cccc3Cl)s2)cc(N2CCN(CCO)CC2)n1
inactive: Potency [15] | Potency [2] | Potency [18] | Potency [6] | Potency [7] | Potency [11] | Potency [13]
active: Potency [17] 26.8 µM | Potency [4] 26.8 µM | Potency [5] 26.8 µM | Potency [19] 26.8 µM | Potency [9] 30.1 µM | Potency [12] 23.9 µM

NC(=O)c1nc(-c2cccc(-c3cc(F)ccc3OCC(F)(F)C(F)(F)F)c2)n[nH]1
inactive: Potency [15] | Potency [5] | Potency [6] | Potency [7] | Potency [8] | Potency [10] | Potency [11] | Potency [12] | Potency [14]
active: Potency [3] 49 µM | Potency [17] 43.6 µM | Potency [4] 43.6 µM

CN(Cc1cc(Br)cc(Br)c1N)C1CCCCC1
inactive: Potency [15] | Potency [16] | Potency [5] | Potency [7] | Potency [8] | Potency [12] | Potency [14]
active: Potency [3] 19 µM | Potency [17] 21.3 µM

CC(C)(C)CC(C)(C)c1ccccc1O
active: Potency [3] 24.7 µM | Potency [17] 27.7 µM | Potency [4] 34.9 µM | Potency [18] 43.9 µM | Potency [19] 27.7 µM | Potency [7] 39.1 µM | Potency [10] 34.9 µM | Potency [11] 39.1 µM
inactive: Potency [15] | Potency [16] | Potency [5] | Potency [6] | Potency [8] | Potency [12] | Potency [14]

Oc1cc2ccccc2cc1O
inactive: Potency [15] | Potency [3] | Potency [16] | Potency [17] | Potency [4] | Potency [6] | Potency [19] | Potency [7] | Potency [8] | Potency [12] | Potency [13] | Potency [14]

CC(C)OC(=O)c1cc(C(=O)OC(C)C)cc([N+](=O)[O-])c1
inactive: Potency [15] | Potency [3] | Potency [16] | Potency [4] | Potency [5] | Potency [6] | Potency [8] | Potency [11] | Potency [12] | Potency [13] | Potency [14]

S=P(N1CC1)(N1CC1)N1CC1
inactive: Potency [15] | Potency [2] | Potency [3] | Potency [16] | Potency [17] | Potency [4] | Potency [5] | Potency [18] | Potency [6] | Potency [19] | Potency [8] | Potency [10] | Potency [11] | Potency [12] | Potency [14]

CCCCCCOc1ccc(O)cc1
inactive: Potency [5] | Potency [6] | Potency [7] | Potency [11] | Potency [12] | Potency [14]
active: Potency [1] 0.0776 µM | Potency [18] 19.5 µM | Potency [9] 0.0617 µM | Potency [10] 0.0617 µM | Potency [13] 24.5 µM

Clc1cc(Cl)c(-c2c(Cl)c(Cl)cc(Cl)c2Cl)cc1Cl
inactive: Potency [15] | Potency [2] | Potency [3] | Potency [16] | Potency [17] | Potency [4] | Potency [5] | Potency [18] | Potency [6] | Potency [19] | Potency [7] | Potency [8] | Potency [10] | Potency [11] | Potency [13] | Potency [14]

CC(=O)c1ccccc1N
inactive: Potency [15] | Potency [2] | Potency [3] | Potency [16] | Potency [17] | Potency [4] | Potency [5] | Potency [18] | Potency [19] | Potency [7] | Potency [8] | Potency [11] | Potency [12] | Potency [13] | Potency [14]

CCCSS/C(CCO)=C(\C)N(C=O)Cc1cnc(C)nc1N
active: Potency [4] 26.8 µM
inactive: Potency [15] | Potency [2] | Potency [3] | Potency [17] | Potency [5] | Potency [18] | Potency [6] | Potency [7] | Potency [8] | Potency [10] | Potency [11] | Potency [12] | Potency [13] | Potency [14]

CCCCCCCC/C=C\CCCCCCCC(=O)N(C)CC(=O)O
active: Potency [18] 34.7 µM | Potency [7] 38.9 µM | Potency [11] 24.5 µM
inactive: Potency [15] | Potency [3] | Potency [5] | Potency [6] | Potency [8] | Potency [12] | Potency [13] | Potency [14]

CC(O)C#CC(C)O (centres undefined)
active: Potency [18] 54.4 µM
inactive: Potency [5] | Potency [7] | Potency [10] | Potency [11] | Potency [12] | Potency [13] | Potency [14]

CCCCOc1ccc(C(=O)CCN2CCCCC2)cc1
active: Potency [1] 13.4 µM | Potency [2] 16.9 µM | Potency [3] 19 µM | Potency [16] 10.7 µM | Potency [17] 19 µM | Potency [4] 19 µM | Potency [18] 19 µM | Potency [19] 12 µM | Potency [8] 23.9 µM | Potency [9] 23.9 µM | Potency [13] 21.3 µM
inactive: Potency [5] | Potency [6] | Potency [7] | Potency [11] | Potency [12] | Potency [14]

CCOB(OCC)OCC
inactive: Potency [15] | Potency [2] | Potency [16] | Potency [18] | Potency [6] | Potency [7] | Potency [8] | Potency [11] | Potency [12] | Potency [14]

OCCN1CN(CCO)CN(CCO)C1
inactive: Potency [15] | Potency [3] | Potency [16] | Potency [17] | Potency [4] | Potency [5] | Potency [18] | Potency [6] | Potency [7] | Potency [8] | Potency [9] | Potency [10] | Potency [11] | Potency [12] | Potency [13] | Potency [14]

C[C@]12CC[C@H]3C(=CCc4cc(O)ccc43)[C@@H]1CCC2=O
inactive: Potency [3] | Potency [16] | Potency [17] | Potency [5] | Potency [18] | Potency [6] | Potency [7] | Potency [10] | Potency [11] | Potency [12] | Potency [13] | Potency [14]
active: Potency [1] 43.6 µM | Potency [9] 43.6 µM

CCCCOCC
inactive: Potency [15] | Potency [2] | Potency [3] | Potency [16] | Potency [17] | Potency [4] | Potency [18] | Potency [6] | Potency [19] | Potency [7] | Potency [8] | Potency [11] | Potency [12] | Potency [13] | Potency [14]

CNCC[C@H](Oc1cccc2ccccc12)c1cccs1
active: Potency [1] 23.9 µM | Potency [3] 23.9 µM | Potency [16] 21.3 µM | Potency [17] 21.3 µM | Potency [4] 19 µM | Potency [19] 19 µM | Potency [8] 23.9 µM | Potency [9] 23.9 µM
inactive: Potency [6] | Potency [14]
